The values that follow come from PubChem BioAssay (NCI).

Values joined by “and” are separate entries in the source; they are usually repeats but may differ in a detail not shown here. Equal entries are not always repeated. The panel holds about 83,000 compounds, 20% with a hit somewhere; the sample as a whole holds those more often.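 Single-dose data. Exposure time 48 hours. Values below 10 considered active.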 Active and inactive are the calls of the source.

In the experiment the test system is MDA-MB-468 breast. The experiment in a line: NCI-60 one-dose screen, 48 h (100 = growth as untreated, 0 = no growth, -100 = all killed). Particulars: 10 µM unless noted.
For `Clc1ccc(/C=C/c2ccc3ccccc3n2)cc1`, the growth was -11.4% (active) and 73.5% (inactive) and 80.5% (inactive).

Regarding `COc1ccc(/C=C/c2nc(-c3n[nH]c(=O)n3-c3ccccc3)c3ccccc3n2)cc1`, the growth was 100% (inactive).

Consider `Cc1cc(=O)oc2cc(Oc3nc(-c4ccc(Cl)cc4)cn4c(-c5ccc(Cl)cc5)cnc34)ccc12`, for which the growth was 84.8% (inactive).

On to `CCOC(=O)c1cc2c(=O)oc3ccccc3c2oc1=O`, for which the growth was 88.2% (inactive).

As for `CCn1cc(C(=O)O)c(=O)c2cc(F)c(N3CCN(CC(=O)Nc4ccc(C(C)=O)cc4)CC3)cc21`, the growth was 108% (inactive).

Consider `C/C(=N\O)[C@H]1C[C@]23CC[C@]4(C)[C@H](CC[C@@H]5[C@@]6(C)CC/C(=N/O)C(C)(C)[C@@H]6CC[C@]54C)[C@H]2[C@H](C)C1(C)OC3`, for which the growth was 103% (inactive).

For `O=Nc1c(O)ccc2ccccc12.O=Nc1c(O)ccc2ccccc12.O=Nc1c([O-])ccc2ccccc12.[Fe+3]`, the growth is 106% (inactive).

With `CC(C)C1=C(O)C2=C(C(=O)C1=O)[C@@]1(C)CCCC(C)(C)[C@@H]1CC2`, the growth is 73.1% (inactive).

For `CC1CC(=O)C2=C(C1)Nc1ccc(Br)cc1CC2c1c[nH]c2ccc(Br)cc12` (stereo unspecified), the growth was -3.65% (active).

As for `COc1cccc(Nc2nc(SC)nc(-c3cccc([N+](=O)[O-])c3)c2C#N)c1`, the growth is 81.2% (inactive).

For the compound `CCOC(=O)[C@@H]1CCCN(S(=O)(=O)c2ccc(S(=O)(=O)N(CC)CC)c(F)c2)C1`, the growth is 36% (inactive).
